This passage reports outcome and AC50 results from PubChem BioAssay (EPA / NIEHS).

The structures appear in SMILES notation. Records with an inconclusive call do not appear. Activity calls are given as the source filed them. The calls were made as follows: active = hit-call score of the fitted dose curve at least 0.9, where 1 is the maximum; inconclusive = response in the unintended direction; inactive = score below 0.9.

Assay [1] deals with Luciferin 4-monooxygenase (Photinus pyralis) (UniProt P08659). The experiment in a line: CCTE_Simmons_QuantiLum_inhib_2: CCTE's Firefly Luciferase Inhibition Assay, Simmons Lab (AID 2283767).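 As to AC50: potency for inhibitors that lower luciferase luminescence relative to DMSO.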 In short, it runs like this: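 First, 5 ng purified luciferase in phosphate buffer with BSA is dispensed per well. Next, test chemicals (5 nM to 87.5 uM final, 0.5% DMSO) are added and incubated 30 min at 37C in darkness. Finally, luciferin reagent is injected and luminescence read kinetically.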
Sequence of Luciferin 4-monooxygenase (Photinus pyralis) (P08659 whole entry, looked up): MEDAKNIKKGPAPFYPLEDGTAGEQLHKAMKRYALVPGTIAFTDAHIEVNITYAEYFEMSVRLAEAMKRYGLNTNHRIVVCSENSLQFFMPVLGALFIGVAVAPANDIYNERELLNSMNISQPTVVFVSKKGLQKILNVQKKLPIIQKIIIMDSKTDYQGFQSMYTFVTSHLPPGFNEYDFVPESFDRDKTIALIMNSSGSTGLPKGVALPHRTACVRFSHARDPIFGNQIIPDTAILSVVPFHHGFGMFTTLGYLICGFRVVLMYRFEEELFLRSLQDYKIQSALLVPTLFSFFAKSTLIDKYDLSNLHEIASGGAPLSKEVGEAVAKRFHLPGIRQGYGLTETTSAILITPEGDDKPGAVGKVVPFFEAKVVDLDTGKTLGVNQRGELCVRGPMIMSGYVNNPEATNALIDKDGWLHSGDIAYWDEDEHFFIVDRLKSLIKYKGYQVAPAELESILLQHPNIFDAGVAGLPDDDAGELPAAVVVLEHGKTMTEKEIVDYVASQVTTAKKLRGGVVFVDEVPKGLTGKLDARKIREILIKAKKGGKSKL

The nature of assay [2]: ACEA_AR_agonist_AUC_viability: ACEA Biosciences xCELLigence Real-Time Cell Analysis on Androgen Receptor Agonism for Viability (AID 2283775).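 As to AC50: viability read 80 hours after compound addition.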 In short, it runs like this: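 22Rv1 cells; impedance growth kinetics; 8-pt 1:4 dilutions from 100 uM top final, ≤0.5% DMSO; n = 2; 80 h read; AUC viability, loss-of-signal vs DMSO.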
Assay [3] in a line: ACEA_AR_antagonist_AUC_viability: ACEA Biosciences xCELLigence Real-Time Cell Analysis on Androgen Receptor Antagonism for Viability (AID 2283776).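 Also: 22Rv1 human prostate cancer cells growing on impedance electrode plates; area under impedance growth curve at 80 h after dosing as viability; hits lower the growth signal relative to DMSO meaning cytotoxicity.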 An outline of the steps: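 Viability endpoint from label-free cell-index monitoring: 22Rv1 cultures treated with an eight-point 1:4 dilution series starting at 100 uM final, AUC at 80 h fitted against DMSO.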
A short description of assay [4]: ACEA_ER_AUC_viability: ACEA Biosciences xCELLigence Real-Time Cell Analysis on Estrogen Receptor Agonism for Viability (AID 2283782).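 Also: hit means loss of impedance signal meaning reduced cell growth or viability.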 In short, it runs like this:
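Read-out: real-time electrical impedance (RT-CES) area under curve, loss of signal taken as reduced viability, normalized to DMSO baseline. T-47D cells, charcoal-stripped serum medium, compounds up to 100 uM final, continuous exposure, 80 h.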

Assay [5] in a line: ArunA_NOG_BranchPointsPerNeurite: ArunA Biomedical's Neurite Outgrowth (NOG) Assay for Branch Points Per Neurite (AID 2283759). An outline of the steps: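 Automated image analysis traced neurites (processes >10 um) from valid cell bodies after Hoechst and βIII-tubulin staining. hNN cells from H9 embryonic stem cells, 48 h exposure. Fitted bidirectionally against DMSO.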
The nature of assay [6]: STM_H9_NormalizedViability: Cytotoxicity Assessment at 120 hours in the Stemina devTOX quickPredict H9 human embryonic stem cell (hESC)-based Assay (AID 2283784). An outline of the steps:
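Viability of the cell layer was taken from live-cell protease cleavage of a fluorogenic substrate after compound exposure of undifferentiated H9 stem cells, with replenishment each 24h. Fluorescence was normalized to vehicle (0.1% DMSO).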

The subject of assay [7] is zebrafish Androgen Receptor (AR), gene 100005148. The assay can be described thus: ATG_zfAR_XSP1: Attagene TRANS-FACTORIAL Multi-Species (XSP1) HepG2 Assay for zebrafish Androgen Receptor (AR) (AID 2283771). In short, it runs like this:
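Gain-of-signal versus DMSO was measured as reporter transcripts quantified by RT-PCR, fluorescent labelling and capillary electrophoresis after 24 h chemical exposure. The cells were HepG2 expressing a chimeric zebrafish AR-GAL4, co-stimulated with 3 nM 6-alpha-fluorotestosterone.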

The target in assay [8] is zebrafish Estrogen Receptor (ESR1), esr1 (gene 259252) (UniProt P57717). The assay can be described thus: ATG_zfER1_XSP1: Attagene TRANS-FACTORIAL Multi-Species (XSP1) HepG2 Assay for zebrafish Estrogen Receptor (ESR1) (AID 2283772). In short, it runs like this:
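Reporter mRNA induction, gauged via RT-PCR/capillary electrophoresis fluorescence relative to DMSO controls, in HepG2 cells transiently carrying GAL4-UAS reporter units; 24 h dosing.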

The subject of assay [9] is zebrafish Estrogen Receptor (ESR2B), gene 317733. The experiment in a line: ATG_zfER2b_XSP1: Attagene TRANS-FACTORIAL Multi-Species (XSP1) HepG2 Assay for zebrafish Estrogen Receptor (ESR2B) (AID 2283773). In short, it runs like this:
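Multiplexed TRANS format in transfected HepG2 liver cells, chimeric NR-Gal4 from zebrafish ESR2B. 24 h dosing; medium contains 3 nM 6-alpha-fluorotestosterone. mRNA induction by RT-PCR/CE, positive direction vs DMSO.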

In assay [10] the test system is frog Estrogen Receptor (ESR2), gene 100174814. The experiment in a line: ATG_frER2_XSP1: Attagene TRANS-FACTORIAL Multi-Species (XSP1) HepG2 Assay for frog Estrogen Receptor (ESR2) (AID 2283774). In short, it runs like this: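 HepG2, transient MRTU transfection (GAL4-UAS reporters, exogenous NR-Gal4 chimeras); 24 h compound exposure; 3 nM 6α-fluorotestosterone co-added; total RNA → RT-PCR → 6-FAM primer extension → HpaI → CE. Positive direction vs DMSO.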

Assay [11] concerns the target GAL4 Transcription Factor (Internal Marker), GAL4 (gene 855828) (UniProt P04386). The assay can be described thus: ATG_GAL4_XSP1: Attagene TRANS-FACTORIAL Multi-Species (XSP1) HepG2 Assay for GAL4 Transcription Factor (Internal Marker) (AID 2283789). An outline of the steps:
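This background-control endpoint measures GAL4-driven reporter mRNA via RT-PCR and capillary electrophoresis of labelled fragments. Transiently transfected HepG2 cells were treated 24 h, with 3 nM 6-alpha-fluorotestosterone included, and gain-of-signal was fitted against DMSO.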

A short description of assay [12]: ATG_M_19_XSP1: Attagene TRANS-FACTORIAL Multi-Species (XSP1) HepG2 Assay for M19 Transcription Factor (Internal Marker) (AID 2283798). An outline of the steps:
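Readout is reporter mRNA induction quantified via RT-PCR, 6-FAM labeling, HpaI digestion and capillary electrophoresis, fitted in the positive direction versus DMSO baseline. Transfected HepG2 cells exposed 24 h, medium including 3 nM 6-alpha-fluorotestosterone.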

Assay [13] in a line: ATG_M_32_XSP1: Attagene TRANS-FACTORIAL Multi-Species (XSP1) HepG2 Assay for M32 Transcription Factor (Internal Marker) (AID 2283799). In short, it runs like this:
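Reporter transcripts from the M32 internal-control unit measured by RT-PCR, FAM labelling, HpaI digestion and capillary electrophoresis after 24 h compound exposure of transfected HepG2, 3 nM 6-alpha-fluorotestosterone included; DMSO baseline, positive-direction fit.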

For assay [14], the target named is Peroxisome proliferator-activated receptor gamma (Homo sapiens) (UniProt P37231). The experiment in a line: ATG_hPPARg_XSP1: Attagene TRANS-FACTORIAL Multi-Species (XSP1) HepG2 Assay for human Peroxisome Proliferator-activated Receptor gamma (PPARg) (AID 2283800). An outline of the steps: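 Reporter mRNA induction, measured by RT-PCR with capillary electrophoresis 24 h after dosing, scored as gain over DMSO. Transfected HepG2 cells express exogenous NR-Gal4 chimeras driving GAL4-UAS reporters; medium includes 3 nM 6-alpha-fluorotestosterone.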
Sequence of Peroxisome proliferator-activated receptor gamma (Homo sapiens) (P37231 whole entry, looked up, the tested form may be a part): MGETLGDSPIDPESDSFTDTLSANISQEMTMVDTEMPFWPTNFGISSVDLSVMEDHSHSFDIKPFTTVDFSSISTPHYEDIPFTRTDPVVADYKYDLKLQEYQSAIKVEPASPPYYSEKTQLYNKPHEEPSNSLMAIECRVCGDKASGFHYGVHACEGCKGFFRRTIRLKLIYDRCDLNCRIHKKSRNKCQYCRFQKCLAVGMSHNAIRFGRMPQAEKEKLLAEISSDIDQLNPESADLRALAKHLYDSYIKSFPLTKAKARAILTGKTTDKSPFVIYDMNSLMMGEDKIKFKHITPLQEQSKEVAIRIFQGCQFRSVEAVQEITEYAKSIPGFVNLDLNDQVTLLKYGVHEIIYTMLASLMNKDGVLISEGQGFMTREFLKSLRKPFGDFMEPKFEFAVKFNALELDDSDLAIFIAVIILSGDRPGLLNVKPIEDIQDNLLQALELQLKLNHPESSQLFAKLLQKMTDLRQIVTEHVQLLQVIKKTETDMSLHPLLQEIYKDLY

Assay [15] deals with zebrafish Peroxisome Proliferator-activated Receptor gamma (PPARg), gene 557037. The assay can be described thus: ATG_zfPPARg_XSP1: Attagene TRANS-FACTORIAL Multi-Species (XSP1) HepG2 Assay for zebrafish Peroxisome Proliferator-activated Receptor gamma (PPARg) (AID 2283801). In short, it runs like this:
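Trans-activation readout of chimeric zebrafish PPARg–GAL4 in transiently transfected human HepG2 cells, 24 h chemical exposure (medium includes 3 nM 6-alpha-fluorotestosterone). Reporter transcripts measured by RT-PCR and capillary electrophoresis, fitted as gain over DMSO.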

For assay [16], the target named is mouse Peroxisome Proliferator-activated Receptor gamma (PPARg), Pparg (gene 19016) (UniProt P37238). The assay can be described thus: ATG_mPPARg_XSP1: Attagene TRANS-FACTORIAL Multi-Species (XSP1) HepG2 Assay for mouse Peroxisome Proliferator-activated Receptor gamma (PPARg) (AID 2283802). In short, it runs like this: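 Readout is reporter mRNA induction, measured by RT-PCR with 6-FAM labelling, HpaI digestion and capillary electrophoresis, 24 h post-dose relative to DMSO. Transient multi-reporter transfection of human HepG2 with mouse PPARg–GAL4 fusion; 3 nM 6-alpha-fluorotestosterone included.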
Sequence of mouse Peroxisome Proliferator-activated Receptor gamma (PPARg), Pparg (gene 19016) (P37238 whole entry, looked up, the tested form may be a part): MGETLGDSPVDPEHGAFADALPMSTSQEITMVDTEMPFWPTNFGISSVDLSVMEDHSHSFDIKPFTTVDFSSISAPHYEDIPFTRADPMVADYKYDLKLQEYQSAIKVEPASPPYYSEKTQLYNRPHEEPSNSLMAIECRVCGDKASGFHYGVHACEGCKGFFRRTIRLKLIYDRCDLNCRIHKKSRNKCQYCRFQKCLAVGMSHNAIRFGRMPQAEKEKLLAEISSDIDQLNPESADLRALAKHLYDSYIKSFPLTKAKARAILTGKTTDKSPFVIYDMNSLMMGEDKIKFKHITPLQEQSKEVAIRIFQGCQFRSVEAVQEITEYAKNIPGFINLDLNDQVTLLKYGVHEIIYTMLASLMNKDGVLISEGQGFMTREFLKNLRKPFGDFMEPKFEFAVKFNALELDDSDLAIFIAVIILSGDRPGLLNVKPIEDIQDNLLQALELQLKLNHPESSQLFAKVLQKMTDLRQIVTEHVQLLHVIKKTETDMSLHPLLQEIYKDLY

Assay [17] concerns the target Nuclear receptor subfamily 1 group I member 2 (Mus musculus) (UniProt O54915). The assay can be described thus: ATG_mPXR_XSP1: Attagene TRANS-FACTORIAL Multi-Species (XSP1) HepG2 Assay for mouse Pregnane X Receptor (PXR) (AID 2283803). An outline of the steps: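 Transiently transfected HepG2 cells expressing a receptor-Gal4 chimera drive a GAL4-UAS reporter; 3 nM 6-alpha-fluorotestosterone included. Reporter mRNA read 24 h post-dose by RT-PCR and capillary electrophoresis; gain of signal relative to DMSO.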

Assay [18] can be described thus: ArunA_NOG_NeuriteLength: ArunA Biomedical's Neurite Outgrowth (NOG) Assay for Neurite Length (AID 2283757). An outline of the steps:
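Total neurite length per neuron, from traced βIII-tubulin-labelled processes longer than 10 um on viable Hoechst-gated cells, was scored as decrease from DMSO. Cells were hESC (H9)-derived neurons given 48 h chemical exposure immediately after seeding.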

A short description of assay [19]: ArunA_NOG_NeuritesPerNeuron: ArunA Biomedical's Neurite Outgrowth (NOG) Assay for Neurites Per Neuron (AID 2283758). An outline of the steps:
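Differentiated human H9-derived neurons exposed to chemicals for 48 h from seeding, then stained with Hoechst and βIII-tubulin/DyLight 488. Automated imaging counted neurites (processes >10 um) per valid neuron; loss of signal versus DMSO scored.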

Sequence of GAL4 Transcription Factor (Internal Marker), GAL4 (gene 855828) (P04386 whole entry, looked up, the tested form may be a part): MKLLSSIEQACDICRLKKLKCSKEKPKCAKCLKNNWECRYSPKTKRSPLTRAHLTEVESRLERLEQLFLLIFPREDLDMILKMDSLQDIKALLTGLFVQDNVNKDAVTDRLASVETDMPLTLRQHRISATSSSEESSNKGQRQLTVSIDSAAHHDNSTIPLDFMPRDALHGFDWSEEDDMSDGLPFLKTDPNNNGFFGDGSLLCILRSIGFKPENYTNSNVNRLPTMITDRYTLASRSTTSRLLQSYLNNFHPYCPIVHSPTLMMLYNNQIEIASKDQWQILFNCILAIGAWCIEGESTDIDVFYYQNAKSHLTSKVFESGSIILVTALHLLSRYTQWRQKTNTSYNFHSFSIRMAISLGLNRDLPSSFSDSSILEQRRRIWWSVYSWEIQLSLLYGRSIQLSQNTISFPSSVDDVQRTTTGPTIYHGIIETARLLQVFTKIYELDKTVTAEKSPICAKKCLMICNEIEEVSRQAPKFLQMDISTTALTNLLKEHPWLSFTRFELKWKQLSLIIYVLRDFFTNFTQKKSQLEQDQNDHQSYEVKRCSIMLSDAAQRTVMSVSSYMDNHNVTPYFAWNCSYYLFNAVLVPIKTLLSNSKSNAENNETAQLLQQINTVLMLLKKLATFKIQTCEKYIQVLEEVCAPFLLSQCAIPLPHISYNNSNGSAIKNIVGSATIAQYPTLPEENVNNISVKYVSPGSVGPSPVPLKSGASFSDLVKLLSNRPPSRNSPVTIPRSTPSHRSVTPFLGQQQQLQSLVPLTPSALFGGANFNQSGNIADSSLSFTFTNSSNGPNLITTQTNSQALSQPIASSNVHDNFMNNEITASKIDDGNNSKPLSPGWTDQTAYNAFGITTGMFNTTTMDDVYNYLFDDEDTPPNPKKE
Sequence of zebrafish Estrogen Receptor (ESR1), esr1 (gene 259252) (P57717 whole entry, looked up, the tested form may be a part): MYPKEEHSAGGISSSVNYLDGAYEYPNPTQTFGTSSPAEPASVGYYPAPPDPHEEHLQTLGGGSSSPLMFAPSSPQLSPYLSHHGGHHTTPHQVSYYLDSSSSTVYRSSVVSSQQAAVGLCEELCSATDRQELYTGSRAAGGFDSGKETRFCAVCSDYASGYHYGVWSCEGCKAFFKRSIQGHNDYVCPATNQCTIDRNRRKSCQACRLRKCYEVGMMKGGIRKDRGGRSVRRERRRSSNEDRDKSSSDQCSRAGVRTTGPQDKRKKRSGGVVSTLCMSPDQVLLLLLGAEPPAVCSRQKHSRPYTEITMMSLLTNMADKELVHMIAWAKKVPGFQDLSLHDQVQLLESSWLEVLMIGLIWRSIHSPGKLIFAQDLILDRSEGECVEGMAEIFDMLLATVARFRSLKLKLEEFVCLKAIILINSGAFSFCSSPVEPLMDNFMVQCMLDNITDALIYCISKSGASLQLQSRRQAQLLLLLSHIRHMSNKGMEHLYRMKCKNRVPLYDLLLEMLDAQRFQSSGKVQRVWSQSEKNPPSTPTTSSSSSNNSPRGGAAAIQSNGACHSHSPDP
Sequence of Nuclear receptor subfamily 1 group I member 2 (Mus musculus) (O54915 whole entry, looked up, the tested form may be a part): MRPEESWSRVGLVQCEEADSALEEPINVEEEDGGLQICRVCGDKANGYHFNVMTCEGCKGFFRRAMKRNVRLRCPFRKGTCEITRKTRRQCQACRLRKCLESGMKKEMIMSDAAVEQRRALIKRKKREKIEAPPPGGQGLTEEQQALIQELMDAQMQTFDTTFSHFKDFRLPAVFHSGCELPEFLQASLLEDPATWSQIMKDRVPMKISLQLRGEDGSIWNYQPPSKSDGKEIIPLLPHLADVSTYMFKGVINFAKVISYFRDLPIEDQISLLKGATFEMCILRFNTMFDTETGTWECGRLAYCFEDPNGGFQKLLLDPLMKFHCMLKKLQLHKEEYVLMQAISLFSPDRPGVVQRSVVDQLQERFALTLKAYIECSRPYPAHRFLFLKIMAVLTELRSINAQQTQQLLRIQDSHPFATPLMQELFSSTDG

For the compound `CCNc1cccc(C)c1`, the result in assay [1], in assay [2], in [3] and in [4] was inactive.

Usually AC50 stands for the concentration at which the activity in the assay is half-maximal. `CCCCc1ccc2c(n1)[C@@H](c1ccc(OC)cc1C[C@H](C)C(=O)O)[C@H](C(=O)O)[C@H]2c1ccc2c(c1)OCO2`: the compound was called inactive in assay [5], in [2] and in assay [6]. In [3], the AC50 is 19.9 µM (active).

As to `Cc1ccc(C)c(O)c1C`, the compound was classed as inactive in assay [1], in [2], in assay [3] and in [4].

As to `C[C@]12C=CC(=O)C=C1CC[C@@H]1[C@@H]2C(=O)C[C@@]2(C)[C@H]1CC[C@]2(O)C(=O)CO`, the outcome in [1] and in assay [3] was inactive.

Consider `Nc1nc(N)c2nc(CNc3ccc(C(=O)N[C@@H](CCC(=O)O)C(=O)O)cc3)cnc2n1`, for which the outcome in [1] and in [2] was inactive. The AC50 in assay [4] was 40.1 µM (active).

For the compound `CC(C)(C)c1cc(O)c(C(C)(C)C)cc1O`, the call in assay [1], in assay [7], in assay [8], in [10], in [3] and in assay [11] was inactive. Further, the compound was classed as inactive in assay [12], in assay [13], in assay [15] and in assay [17]. For the same compound, the AC50 in assay [9] is 186 µM (active); in assay [2], 66.3 µM (active); in assay [14], 160 µM (active); in [16] it was 100 µM (active).

For the compound `C=CCc1ccc(O)c(OC)c1`, the result in assay [1], in assay [2] and in [3] was inactive.

Regarding `O=c1c(O)c(-c2ccc(O)c(O)c2)oc2cc(O)cc(O)c12`, the AC50 is 9.45 µM (active) in [18]; 7.94 µM (active) in [19]; 8.06 µM (active) in assay [5]; 53.8 µM (active) in assay [1]; 17.8 µM (active) in assay [2]. Also, the result in [6] was inactive.

For `Nc1ccccc1N`, the AC50 in assay [1] was 24.8 µM (active); in assay [3], 24.2 µM (active); in assay [6], 2.01 µM (active). Besides, the compound was classed as inactive in assay [2] and in assay [4].

Regarding `COc1cc(S(=O)(=O)O)c(C)cc1N=Nc1c(O)ccc2cc(S(=O)(=O)O)ccc12`, the half-maximal activity concentration (AC50) in assay [1] is 10.7 µM (active). In addition, the outcome in assay [3] was inactive.
